# PubChem BioAssay (NCATS)
# Values joined by “and” are separate entries in the source; they are usually repeats but may differ in a detail not shown here. Identical values can stand only once. Inconclusive results are not listed. A call without a number means that no potency is given here. Values without a mark were called inactive. Active and inactive are the calls of the source. Unless noted, calls follow the shape of the dose curve; as a rule, active = well fitted curve in the direction sought with a large enough effect; inconclusive = small, poorly fitted or top-dose-only effect, or another doubt; inactive = no such curve, though single readings can be large; an effect the other way counts as inactive or inconclusive.
# Tests used:
# [1] = target: Cellular tumor antigen p53 (Homo sapiens) (UniProt P04637); assay: Primary qHTS for small molecule compounds that upregulate eGFP-tagged delta133p53alpha (in N-terminal) cells. (AID 2060322); settings: NCI-H358 eGFP-delta133p53alpha fluorescence, 24 h; activation: hits give high values; also: nearly all actives have a fitted effect of over 75% in size
# Sequence of Cellular tumor antigen p53 (Homo sapiens) (P04637 whole entry, looked up): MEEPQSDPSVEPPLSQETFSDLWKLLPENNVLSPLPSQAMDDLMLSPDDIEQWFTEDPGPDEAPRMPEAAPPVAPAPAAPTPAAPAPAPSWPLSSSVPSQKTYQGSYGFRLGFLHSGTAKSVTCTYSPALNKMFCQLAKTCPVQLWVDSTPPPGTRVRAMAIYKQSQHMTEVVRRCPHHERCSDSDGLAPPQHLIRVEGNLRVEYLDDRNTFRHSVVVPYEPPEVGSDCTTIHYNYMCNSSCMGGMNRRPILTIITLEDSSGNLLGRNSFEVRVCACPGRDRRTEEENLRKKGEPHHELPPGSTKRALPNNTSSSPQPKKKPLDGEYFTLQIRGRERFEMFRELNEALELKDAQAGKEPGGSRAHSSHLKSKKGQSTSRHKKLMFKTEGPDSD
# Procedure, shortened: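 NCI-H358 cells pre-induced 24 h with 10 ng/ml doxycycline to express N-terminal eGFP-delta133p53alpha, then dosed 24 h at 37C without doxycycline; fixed, Hoechst-stained, GFP intensity by laser scanning cytometry, normalized to DMSO (0%) and 57.5 uM 5-azacytidine (100%).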
# [2] = target: Cellular tumor antigen p53 (Homo sapiens) (UniProt P04637); assay: Primary qHTS for small molecule compounds that upregulate eGFP-tagged delta133p53alpha (in C-terminal) cells. (AID 2060324); settings: NCI-H358 delta133p53alpha-eGFP (C-terminal tag), GFP fluorescence imaging, 24 h; series mostly up to 57.5 µM
# Procedure, shortened: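 C-terminal eGFP-tagged delta133p53alpha NCI-H358 line; dox-induced (100 ng/ml, 24 h) then plated without dox; compounds pinned in titration, 24 h 37 °C/5% CO2; PFA fix, Hoechst nuclei; GFP by LSC.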
# [3] = target: Aldehyde dehydrogenase, mitochondrial (Homo sapiens) (UniProt P05091); assay: qHTS for Inhibitors of the Aldehyde Dehydrogenase Family (ALDH2) Validation screens (AID 2061302; active = well fitted inhibition curve with a large enough effect; title and protocol of this record describe different tests; also: potency is read from the fitted curve at half-maximal effect); settings: ALDH inhibition qHTS; series mostly up to 42.6 µM
# [4] = target: Retinaldehyde dehydrogenase 3 (Homo sapiens) (UniProt P47895); assay: qHTS for Inhibitors of the Aldehyde Dehydrogenase Family (ALDH1A3) Validation screen (AID 2061312); settings: ALDH1A3 enzyme inhibition qHTS validation, fluorescence; series mostly up to 42.4 µM; also: nearly all actives have a fitted effect of over 45% in size
# [5] = target: Aldehyde dehydrogenase, mitochondrial (Homo sapiens) (UniProt P05091); assay: qHTS for Inhibitors of the Aldehyde Dehydrogenase Family (ALDH2) Primary screen (AID 2061308); settings: ALDH2 enzyme inhibition qHTS, 1536-well; series mostly up to 56 µM; also: nearly all actives have a fitted effect of over 55% in size
# [6] = target: Retinaldehyde dehydrogenase 3 (Homo sapiens) (UniProt P47895); assay: qHTS for Inhibitors of the Aldehyde Dehydrogenase Family (ALDH1A3) Primary screen (AID 2061315); settings: ALDH inhibition qHTS; series mostly up to 56 µM
# [7] = target: Aldehyde dehydrogenase, mitochondrial (Homo sapiens) (UniProt P05091); assay: qHTS for Inhibitors of the Aldehyde Dehydrogenase Family (ALDH2) Confirmatory screens (AID 2061303; active = well fitted inhibition curve with a large enough effect; title and protocol of this record describe different tests; also: nearly all actives have a fitted effect of over 45% in size; also: potency is read from the fitted curve at half-maximal effect); settings: ALDH inhibition qHTS; series mostly up to 45.4 µM
# [8] = qHTS for Inhibitors of the Aldehyde Dehydrogenase Family (ALDH1A2, ALDH1A3, ALDH2, ALDH3A1) (AID 2061307); settings: ALDH inhibition qHTS; series mostly up to 50.3 µM; also: nearly all actives have a fitted effect of over 50% in size; as to potency: test system not described further here; potency is read from the fitted curve at half-maximal effect
# [9] = target: Aldehyde dehydrogenase 1A1 (Homo sapiens) (UniProt P00352); assay: qHTS for Inhibitors of the Aldehyde Dehydrogenase Family (ALDH1A1) Confirmatory screens (AID 2061316); settings: ALDH inhibition qHTS; series mostly up to 47.3 µM; also: potency is read from the fitted curve at half-maximal effect; nearly all actives have a fitted effect of over 65% in size
# [10] = target: Retinaldehyde dehydrogenase 3 (Homo sapiens) (UniProt P47895); assay: qHTS for Inhibitors of the Aldehyde Dehydrogenase Family (ALDH1A3) Confirmatory screens (AID 2061311); settings: ALDH inhibition qHTS; series mostly up to 46 µM; also: potency is read from the fitted curve at half-maximal effect; nearly all actives have a fitted effect of over 60% in size
structure (smiles),measurement,setting,value
C=CCN1CC[C@]23CCCCC2[C@H]1Cc1ccc(O)cc13 (some centres undefined),activation,[1],-35.3%
same,Potency,[2],inactive
same,Potency,[3],inactive
same,Potency,[4],inactive
CCCN(CCC)[C@H]1CCc2c(F)ccc(O)c2C1,activation,[1],15.8%
same,Potency,[2],inactive
same,Potency,[3],inactive
C[C@@H]1O[C@H](C[N+](C)(C)C)C[C@H]1O,activation,[1],-7.38%
same,Potency,[2],inactive
same,Potency,[3],inactive
CN1CCC[C@@H]1Cc1c[nH]c2ccc(Nc3ncccc3[N+](=O)[O-])cc12,activation,[1],-40.7% and 3.34%
same,Potency,[2],inactive
same,Potency,[3],inactive
same,Potency,[5],inactive
same,Potency,[4],inactive
same,Potency,[6],inactive
NCCCP(=O)(O)O,activation,[1],-25.8%
same,Potency,[2],inactive
same,Potency,[3],inactive
same,Potency,[4],inactive
C[C@]12CCC3C(CC[C@H]4C[C@H](O)CC[C@]34C)C1CC[C@@H]2C(=O)CO (some centres undefined),activation,[1],-8.4%
same,Potency,[2],inactive
same,Potency,[3],inactive
same,Potency,[4],inactive
CC(=O)NCCc1c[nH]c2ccccc12,activation,[1],-24.3%
same,Potency,[2],inactive
same,Potency,[3],inactive
same,Potency,[5],inactive
same,Potency,[4],inactive
same,Potency,[6],inactive
O=C1CC[C@@]2(O)C3Cc4ccc(O)c5c4C2(CCN3CC2CC2)[C@H]1O5 (some centres undefined),activation,[1],-10.4%
same,Potency,[2],inactive
same,Potency,[3],inactive
N=C(N)c1ccc(CS(=O)(=O)F)cc1,activation,[1],3.92%
same,Potency,[2],inactive
same,Potency,[3],inactive
NC(=O)c1ccc(OCC(O)CN2CC=C(c3ccc(F)cc3)CC2)cc1 (centres undefined),activation,[1],5.52%
same,Potency,[2],inactive
same,Potency,[3],inactive
COc1ccc2c(c1)C13CCCCC1C(C2)N(C)CC3 (centres undefined),activation,[1],-0.635%
same,Potency,[2],inactive
same,Potency,[3],inactive
same,Potency,[4],inactive
COc1ccc2c(c1OC)C(=O)O[C@H]2[C@@H]1c2cc3c(cc2CCN1C)OCO3,activation,[1],9.21% and -17.4%
same,Potency,[2],inactive
same,Potency,[3],inactive
same,Potency,[4],inactive
S=C(NC1CCCCC1)N1CCC(c2cnc[nH]2)CC1,activation,[1],5.67% and -16.8%
same,Potency,[2],inactive
same,Potency,[3],inactive
same,Potency,[5],inactive
same,Potency,[4],inactive
same,Potency,[6],inactive
O=C(NC1CN2CCC1CC2)c1cc2ccoc2cn1 (centres undefined),activation,[1],-11.8%
same,Potency,[2],inactive
same,Potency,[3],inactive
OCc1cnc[nH]1,activation,[1],-9.48%
same,Potency,[2],inactive
same,Potency,[3],inactive
Nc1cc2c(ncn2CCOCP(=O)(O)O)c(=O)[nH]1,activation,[1],-41.7%
same,Potency,[2],inactive
same,Potency,[3],inactive
Cc1cc([C@@H]2CCCN2C)on1,activation,[1],4.82%
same,Potency,[2],inactive
same,Potency,[3],inactive
CC(C)Oc1cccnc1N(C)C1CCN(Cc2ccccc2)CC1,activation,[1],-4.1%
same,Potency,[2],inactive
same,Potency,[3],inactive
same,Potency,[4],inactive
CCCN1CCC[C@@H]2Cc3nc(N)ncc3C[C@H]21,activation,[1],-29.3% and -27.1%
same,Potency,[2],inactive
same,Potency,[3],inactive
same,Potency,[7],inactive
same,Potency,[8],inactive
C[C@H](N)CN1CCc2ccc(Br)cc21,activation,[1],5.22%
same,Potency,[2],inactive
same,Potency,[3],inactive
same,Potency,[4],inactive
C[N+](C)(C)CC#CCOC(=O)Nc1cccc(Cl)c1,activation,[1],13.3%
same,Potency,[2],inactive
same,Potency,[3],10 µM (active)
same,Potency,[7],10.1 µM (active)
same,Potency,[9],22.5 µM (active)
[Cl-].[Cl][Pt].[NH2-].[NH2-].c1ccncc1,activation,[1],-12%
same,Potency,[2],inactive
same,Potency,[3],inactive
COc1ccc2[nH]c3c(c2c1)CCNC3,activation,[1],-23.5%
same,Potency,[2],inactive
same,Potency,[3],inactive
same,Potency,[4],inactive
CN(C(=O)Cc1ccc(Cl)c(Cl)c1)C(CN1CCCC1)c1cccc(OCC(=O)O)c1 (centres undefined),activation,[1],-43.2%
same,Potency,[2],inactive
same,Potency,[3],inactive
same,Potency,[4],inactive
NNC(=O)c1ccc(O)cc1,activation,[1],-20.3%
same,Potency,[2],inactive
same,Potency,[3],inactive
same,Potency,[8],8.96 µM (active)
same,Potency,[4],inactive
N#CC(C#N)=Cc1ccc(O)c(O)c1,activation,[1],23.2% and -8.42%
same,Potency,[2],inactive
same,Potency,[3],inactive
same,Potency,[8],inactive
same,Potency,[10],0.798 µM (active)
same,Potency,[9],20.1 µM (active)
CCCC[N+]1(C)C2CC(OC(=O)[C@H](CO)c3ccccc3)CC1C1OC12 (some centres undefined),activation,[1],-8.28%
same,Potency,[2],inactive
same,Potency,[3],inactive
same,Potency,[4],inactive
